# Bioassay records (PubChem BioAssay)
# HSP90 refold inh = HSP90 inhibitors, primary screen, cell lysate, luminescence. Heat shock protein HSP 90 (rabbit reticulocyte lysate; luciferase refolding). Rabbit reticulocyte lysate, luciferase refolding luminescence, 3 h. inhibition, % at 5.6 µM. 290,000 tested, 0.91% active;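 active = inhibition above the screen-wide mean plus 3 SD, computed separately per campaign, cut at about 16% in these data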;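 also: 0% = DMSO wells and 100% = 60 µM geldanamycin wells; inhibitors lower the luminescence because luciferase stays unfolded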
# Platelet DG rel = inhibitors of platelet dense granule secretion, primary screen, cell-based, MLPCN, human platelets | human platelet-rich plasma, SFLLRN dense granule ATP release, luminescence | inhibition, %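 (compounds screened at 7.5 µM in platelet-rich plasma)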 | 300,000 tested, 0.22% active | AID 1663, 2009;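 active = mean replicate score, as percent of positive control, at or above 50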
# SENP7 inh = SENP7 protease inhibitors, primary screen, biochemical, luminescence, uHTS; recombinant SENP7, Z-RLRGG-aminoluciferin luminescence, 40 min; inhibition, % at 5 µM; Sentrin-specific protease 7 (Homo sapiens), Q9BQF6; 330,000 tested, 1.5% active;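 active = inhibition above about 50% at the single test dose, limit read from the data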;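 also: plate controls were DMSO with enzyme for no effect and no enzyme buffer wells for full effect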
# Target sequence (Q9BQF6 706-1050 limits assumed): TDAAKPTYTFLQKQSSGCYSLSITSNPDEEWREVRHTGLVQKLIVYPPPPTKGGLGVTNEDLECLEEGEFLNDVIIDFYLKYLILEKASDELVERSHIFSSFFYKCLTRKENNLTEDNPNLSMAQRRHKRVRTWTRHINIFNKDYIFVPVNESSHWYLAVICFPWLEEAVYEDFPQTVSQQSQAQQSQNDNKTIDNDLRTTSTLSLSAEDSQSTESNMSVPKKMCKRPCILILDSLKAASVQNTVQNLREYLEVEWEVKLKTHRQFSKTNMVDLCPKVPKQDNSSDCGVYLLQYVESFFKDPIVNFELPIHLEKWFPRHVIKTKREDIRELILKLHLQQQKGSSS
# SENP8 block-1 = SENP8 protease inhibitors, primary screen, biochemical, luminescence; purified SENP8, Z-RLRGG-aminoluciferin cleavage; inhibition, % at 10 µM; 330,000 tested, 1.2% active; AID 2540, 2010; in the data active = inhibition above about 50%
# SENP8 block-2 = human SENP8 protease inhibitors, primary screen, biochemical, fluorescence, Nedd8 protein substrate, uHTS; recombinant SENP8; 360,000 tested, 0.64% active; AID 602440, 2012; inhibition, % at 20 µM; Sentrin-specific protease 8 (Homo sapiens), Q96LD8; in the data active = inhibition mostly above about 40%, no sharp cut-off; inactive = mostly below about 27%
# SENP6 inh = SENP6 protease inhibitors, primary screen, biochemical, luminescence, uHTS | Sentrin-specific protease 6 (Homo sapiens), Q9GZR1 | Recombinant SENP6 catalytic domain, aminoluciferin luminescence | inhibition, % at 10 µM | 330,000 tested, 1.8% active;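 active = inhibition above about 50% at the single tested dose, limit read from the data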;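 also: plate controls were DMSO wells with enzyme for no effect and DMSO wells lacking enzyme for full effect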
# An asterisk follows results filed as active; . = no result shown. An excerpt weighted towards active compounds, which were near 2.8% of everything screened.
SMILES,HSP90 refold inh,Platelet DG rel,SENP7 inh,SENP8 block-1,SENP8 block-2,SENP6 inh
COc1ccc(C[C@@H]2c3cc(O)c(OC)cc3CCN2C)cc1O,6.9,-1.5,-5.6,-3.3,8.9,-3.6
CN1CCN(c2ccc(N)cc2)CC1,4.8,-7.7,-1.5,10.9,50.7*,2.0
CCCCCSc1cc(O)c(C(CNC)C(C)C)cc1OC (stereo unspecified),-2.1,-14.4,-10.2,-10.1,7.6,-7.0
COc1ccc(CNC(=O)CCC(=O)N2C[C@H]3C[C@H](C2)c2cccc(=O)n2C3)cc1OC,-3.0,-5.4,-10.5,-7.1,29.4,-13.8
O=c1[nH]c(=S)[nH]c(O)c1N=Nc1ccc2c(c1)OCO2,-1.2,0.9,84.6*,81.7*,28.0,89.2*
CC1=NN(c2ccccc2)C(=O)C1/C=C1\C(=O)NC(=O)N(c2cc(C)cc(C)c2)C1=O (stereo unspecified),7.2,-0.7,3.7,-1.4,40.4*,9.5
O=[N+]([O-])c1ccc(C(c2ccc([N+](=O)[O-])cc2)c2ccc([N+](=O)[O-])cc2)cc1,.,.,.,.,10.4,.
O=C1c2ccccc2-c2cc3ccccc3cc21,.,.,.,.,-5.0,.
BrCC1C[n+]2c(SCc3ccccc3)nc3sc4c(c3c2O1)CCCC4 (stereo unspecified),1.1,17.3,-3.0,-1.9,3.0,-17.0
Cn1ncnc2c(=O)n(C)c(=O)nc1-2,.,4.1,96.2*,95.9*,100.7*,95.2*
COc1ccc(-c2cc(=NCCCCCC(=O)O)c3cc(C)ccc3o2)cc1,-2.1,-1.6,.,.,-468.5,.
CCN(CC)C(=O)c1ccc2c(c1)C1C(Cl)C(Sc3ccccc3[N+](=O)[O-])CC1C(C(=O)O)N2 (stereo unspecified),1.6,1.2,5.8,14.0,44.0*,12.4
O=C1C=C(N2CC2)c2ccccc2C1=O,.,.,.,.,63.8*,.
CCNC(=O)C1OC(n2cnc3c(N)ncnc32)C(O)C1O (stereo unspecified),.,94.9*,-1.0,-4.8,11.3,16.2
Cc1ccc(Oc2cc(NN3CCCCC3)c([N+](=O)[O-])cc2[N+](=O)[O-])c([N+](=O)[O-])c1,-1.6,5.0,3.1,9.3,16.9,3.8
CCC(=O)[C@@H](C)[C@@H](O)[C@H](C)C[C@@H](C)C1OC(=O)C[C@@]2(O)CC=C(C)C(O2)C(C)=CCCC[C@H](O[C@H]2C[C@@H](OC(N)=O)[C@H](O)[C@@H](C)O2)C=C[C@H](C)C[C@H]1C (stereo partly specified),.,.,.,.,19.0,.
Cc1cc2c(C(C)C)c(O)c(O)c(C=O)c2c(O)c1-c1c(C)cc2c(C(C)C)c(O)c(O)c(C=O)c2c1O,-8.7,.,.,.,39.3*,.
Cc1[nH]n(-c2ccccc2)c(=O)c1C(c1ccc([N+](=O)[O-])cc1)c1c(C)[nH]n(-c2ccccc2)c1=O,10.1,11.1,19.8,2.7,90.1*,12.1
O=C(NCC(c1cccnc1)N1CCN(c2ccccc2F)CC1)Oc1ccccc1 (stereo unspecified),4.9,-28.7,4.6,5.6,11.8,3.3
C=CCNC(=S)N1Cc2ccccc2-n2nncc2C1,.,.,.,.,6.0,.
COc1ccc(/C=N/N=C(/N)N[N+](=O)[O-])c(OC)c1,2.1,121.2*,5.7,-14.6,31.2,-17.0
CN(Cc1cccc(-c2ccncc2)c1)C(=O)Oc1ccc([N+](=O)[O-])cc1,.,.,.,.,11.1,.
COc1ccccc1CNCCc1cccc(Cl)c1,.,.,.,.,8.0,.
CN1CCc2cc3c(c4c2C1Cc1ccccc1-4)OCO3 (stereo unspecified),15.5,8.4,50.2*,63.6*,-293.2,70.1*
O=C(O)c1ccc2c(c1)C1C(Cl)C(Sc3ccccc3[N+](=O)[O-])CC1C(c1cccc([N+](=O)[O-])c1)N2 (stereo unspecified),4.7,.,.,.,49.3*,.
CC(C)(C)c1cc(C=C(C#N)C#N)cc(C(C)(C)C)c1O,.,.,4.6,10.9,39.9*,1.2
CCCCn1c(NC(=O)c2ccc(Br)o2)c(C(=O)OCC)c2nc3ccccc3nc21,3.2,-2.2,13.7,61.7*,-372.4,75.3*
COC(=O)C1=C(c2ccc(C(C)=O)cc2)C[C@@H]2CC[C@H]1N2C(=O)NC1Cc2ccccc2C1,.,.,2.4,4.6,16.0,2.7
